A short description of assay [1]: antimalarial activity against Dd2 strain (AID 2302;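 active = growth inhibition above 50% at the single 2 µM test dose, taken to imply half-maximal potency below 2 µM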;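 note: 0% = DMSO untreated growth and 100% = chloroquine plus artemisinin killed control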). The following applies: P. falciparum Dd2 in RBCs, LDH growth readout, 72 h; at 2 µM; hits give high values.
Assay [2] can be described thus: HepG2 cytotoxicity, primary screen, cytotoxicity control for P. falciparum antimalarial project, cell-based, ATP luminescence (AID 2303;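 active = inhibition above 50%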;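 note: 0% = DMSO wells and 100% = digitonin-killed cells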). Particulars: HepG2 viability, 24-48 h, at 10 µM, hits give high values.
Assay [3] deals with L-lactate dehydrogenase (Plasmodium falciparum (isolate CDC / Honduras)) (UniProt Q27743). Put plainly: PfLDH activity inhibition – cell lysate, 3D7 strain, counter-screen for P. falciparum growth inhibition project (AID 2304).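 Note: 0% = vehicle and 100% = reference inhibitor.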 Particulars: P. falciparum 3D7 crude extract, LDH APAD/NBT absorbance; at 2 µM; hits give high values. (Counterscreens check selectivity or assay interference.)
Chain of L-lactate dehydrogenase (Plasmodium falciparum (isolate CDC / Honduras)) (Q27743 whole entry, looked up): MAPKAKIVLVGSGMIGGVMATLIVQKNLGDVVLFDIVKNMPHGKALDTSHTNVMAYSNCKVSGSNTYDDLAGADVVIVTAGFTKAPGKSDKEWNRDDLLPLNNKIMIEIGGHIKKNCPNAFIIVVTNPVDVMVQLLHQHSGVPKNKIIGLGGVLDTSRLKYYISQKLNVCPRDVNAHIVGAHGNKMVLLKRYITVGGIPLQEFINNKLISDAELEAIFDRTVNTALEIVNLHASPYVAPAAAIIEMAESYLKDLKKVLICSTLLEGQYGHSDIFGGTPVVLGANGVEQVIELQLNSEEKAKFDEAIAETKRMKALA

A short description of assay [4]: inhibition of 3D7 malaria parasite growth – strain 3D7 (AID 2306).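 Note: 0% = DMSO wells and 100% = chloroquine plus artemisinin control wells.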 The following applies: P. falciparum 3D7 erythrocytic growth, LDH absorbance, 72 h; at 2 µM; hits give high values.
The target in assay [5] is Calcium-dependent protein kinase 1 (Plasmodium falciparum (isolate 3D7)) (UniProt P62344). In words: PfCDPK1 kinase inhibitors, biochemical, TCAMS library (AID 1159585; cut-off not given, nearly all actives have IC50 up to about 0.98 µM;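 note: inhibitors leave more ATP so luminescence rises with inhibition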). The following applies: recombinant PfCDPK1, Kinase-Glo ATP depletion luminescence. Background: In Kinase-Glo more light means more ATP remaining.
Chain of Calcium-dependent protein kinase 1 (Plasmodium falciparum (isolate 3D7)) (P62344 whole entry, looked up): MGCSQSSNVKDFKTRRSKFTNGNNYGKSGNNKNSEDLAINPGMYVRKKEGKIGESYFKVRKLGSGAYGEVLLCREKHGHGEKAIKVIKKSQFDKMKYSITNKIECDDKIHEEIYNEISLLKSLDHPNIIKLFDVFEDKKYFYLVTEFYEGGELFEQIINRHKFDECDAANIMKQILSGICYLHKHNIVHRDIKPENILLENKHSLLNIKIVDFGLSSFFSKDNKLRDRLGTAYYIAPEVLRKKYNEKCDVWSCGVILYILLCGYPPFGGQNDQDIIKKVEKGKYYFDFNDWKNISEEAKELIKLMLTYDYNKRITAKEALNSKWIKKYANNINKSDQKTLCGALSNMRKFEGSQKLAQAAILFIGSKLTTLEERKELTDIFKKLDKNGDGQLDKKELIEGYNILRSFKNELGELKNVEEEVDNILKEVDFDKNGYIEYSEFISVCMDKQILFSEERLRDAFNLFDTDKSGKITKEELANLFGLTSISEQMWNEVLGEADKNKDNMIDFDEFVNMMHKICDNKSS
The target of assay [6] is Plasmodium falciparum protein kinase 6 (PK6, PF3D7_1337100) (UniProt Q8IDW1). Put plainly: PfPK6 kinase inhibitors, biochemical, TCAMS library (AID 1159586). Particulars: recombinant PfPK6, Kinase-Glo ATP depletion luminescence.
Chain of Plasmodium falciparum protein kinase 6 (PK6, PF3D7_1337100) (Q8IDW1 1-305): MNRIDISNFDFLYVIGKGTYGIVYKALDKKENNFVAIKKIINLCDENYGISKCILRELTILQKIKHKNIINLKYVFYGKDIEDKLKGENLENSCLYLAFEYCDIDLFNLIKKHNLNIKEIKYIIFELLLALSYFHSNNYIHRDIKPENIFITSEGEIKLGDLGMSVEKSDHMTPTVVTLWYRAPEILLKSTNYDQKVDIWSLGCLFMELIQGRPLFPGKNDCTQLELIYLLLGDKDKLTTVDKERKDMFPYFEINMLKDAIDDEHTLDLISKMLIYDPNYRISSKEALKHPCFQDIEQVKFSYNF
Assay [7] deals with Protein kinase 7 (PK7), Plasmodium falciparum 3D7 (PF3D7_0213400) (UniProt Q7YTF7). Put plainly: inhibition of Plasmodium PK7 catalytic activity – biochemical, TCAMS antimalarial set, Kinase-Glo luminescence (AID 1159587). Particulars: recombinant PfPK7, Kinase-Glo ATP depletion luminescence.
Chain of Protein kinase 7 (PK7), Plasmodium falciparum 3D7 (PF3D7_0213400) (Q7YTF7 1-343): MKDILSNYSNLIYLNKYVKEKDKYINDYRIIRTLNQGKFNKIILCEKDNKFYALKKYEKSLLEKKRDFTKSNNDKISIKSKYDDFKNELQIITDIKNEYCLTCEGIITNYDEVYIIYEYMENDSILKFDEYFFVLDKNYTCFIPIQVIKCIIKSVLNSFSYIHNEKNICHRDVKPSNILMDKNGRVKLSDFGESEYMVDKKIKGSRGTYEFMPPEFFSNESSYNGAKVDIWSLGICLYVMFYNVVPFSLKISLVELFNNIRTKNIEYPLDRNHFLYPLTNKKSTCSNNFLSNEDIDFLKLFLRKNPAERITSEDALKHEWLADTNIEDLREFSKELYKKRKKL
In assay [8] the target is Calcium-dependent protein kinase 4 (Plasmodium falciparum (isolate 3D7)) (UniProt Q8IBS5). Put plainly: PfCDPK4 kinase inhibitors, biochemical, TCAMS library (AID 1159588; cut-off not given, nearly all actives have IC50 up to about 0.91 µM). The following applies: recombinant PfCDPK4, Kinase-Glo ATP depletion luminescence.
Chain of Calcium-dependent protein kinase 4 (Plasmodium falciparum (isolate 3D7)) (Q8IBS5 whole entry, looked up): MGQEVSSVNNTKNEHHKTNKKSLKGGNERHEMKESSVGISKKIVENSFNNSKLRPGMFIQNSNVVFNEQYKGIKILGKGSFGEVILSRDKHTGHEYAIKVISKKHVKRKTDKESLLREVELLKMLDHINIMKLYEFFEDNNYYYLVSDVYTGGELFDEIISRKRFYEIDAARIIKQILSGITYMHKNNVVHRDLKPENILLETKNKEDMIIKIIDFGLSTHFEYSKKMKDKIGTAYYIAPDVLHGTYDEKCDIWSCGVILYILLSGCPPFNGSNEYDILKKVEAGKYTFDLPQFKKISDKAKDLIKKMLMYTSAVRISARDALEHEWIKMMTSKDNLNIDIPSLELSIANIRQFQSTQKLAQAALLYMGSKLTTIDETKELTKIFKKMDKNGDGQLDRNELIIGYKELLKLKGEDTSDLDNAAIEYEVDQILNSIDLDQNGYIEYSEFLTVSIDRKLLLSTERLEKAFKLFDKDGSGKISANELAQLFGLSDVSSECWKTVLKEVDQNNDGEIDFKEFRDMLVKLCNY

Experimental findings from PubChem BioAssay are described below.

A number with no mark means an inactive call. For some of these results: Potency and affinity values are given separately. The source made the active and inactive calls. Unless noted, the rule behind the calls is not given here.

Broadly, the inhibition is the change of the read-out against control, counted positive when it falls. In the case of `CCOc1ccc(-c2nc(NC(=O)CS(=O)(=O)c3ccccc3)sc2C)cc1`, the growth inhibition in assay [1] was 59% (active); in assay [4] it was 100% (active). Besides, the inhibition in assay [2] is 6%; in assay [3], 2%. In addition, the result in assay [5], in assay [6], in assay [7] and in assay [8] was inactive.
Consider `CCCOc1ccc2ccccc2c1CNCCCCCCNCc1c(OCCC)ccc2ccccc12`, for which the growth inhibition was 90% (active) in assay [1] and 94% (active) in assay [4]. In addition, the inhibition in assay [2] is 100% (active); in assay [3], 0%. Moreover, the outcome in assay [5], in assay [6], in assay [7] and in assay [8] was inactive.
As to `CCCCCCOc1ccc(C(=O)NCCCC2CCCN(CCCCCNC(=O)C=Cc3ccc(Cl)c(Cl)c3)C2)cc1` (stereo not given), the growth inhibition in assay [1] is 12%; in assay [4] it was 96% (active). In addition, the inhibition in assay [2] was 20%; in assay [3], 2%. For the same compound, the outcome in assay [5], in assay [6], in assay [7] and in assay [8] was inactive.
Consider `COc1ccc(CCNCC(O)COc2nccc3c(S(=O)(=O)N4CCCNCC4)cccc23)cc1OC` (stereo not given), for which the results for the growth inhibition in assay [1] and in assay [4] were -5% and 96% (active), respectively. The inhibition was 59% (active) in assay [2] and -6% in assay [3]. The outcome in assay [5], in assay [6], in assay [7] and in assay [8] was inactive.
Regarding `COc1ccc(CN(C)CCCOc2ccc(NC(=O)c3cccc4c(=O)c5cccc(F)c5[nH]c34)cc2)cc1OC`, the growth inhibition in assay [1] is 96% (active); in assay [4], 100% (active). Moreover, the inhibition in assay [2] is 6%; in assay [3] it was -3%. The outcome in assay [5], in assay [6], in assay [7] and in assay [8] was inactive.
Regarding `CCC(C)NCC(O)(c1ccc(Cl)cc1)c1ccc(Cl)cc1` (stereo not given), the figures for the growth inhibition in assay [1] and in assay [4] were 76% (active) and 95% (active), respectively. In addition, the inhibition in assay [2] was 5%; in assay [3] it was 0%. Moreover, the result in assay [5], in assay [6], in assay [7] and in assay [8] was inactive.
With `NC1CCCN(Cc2ccc(-c3ccc(-c4nc5ccccc5[nH]4)s3)cc2)C1` (stereo not given), the results for the growth inhibition in assay [1] and in assay [4] were 99% (active) and 102% (active), respectively. Besides, the inhibition in assay [2] is 40%; in assay [3] it was -2%. The result in assay [5], in assay [6], in assay [7] and in assay [8] was inactive.
For `Cc1cccc(C(=O)Nc2ccnc(N(C)CCCN(C)Cc3cccc(O)c3)c2)c1`, the figures for the growth inhibition in assay [1] and in assay [4] were 71% (active) and 94% (active), respectively. For the same compound, the inhibition in assay [2] was 27%; in assay [3] it was -3%. Besides, the result in assay [5], in assay [6], in assay [7] and in assay [8] was inactive.
Regarding `C[C@H](Nc1nc(C(Oc2ccccc2)c2ccccc2)nc2[nH]ncc12)c1ccccc1` (stereo not given in full), the growth inhibition in assay [1] was 56% (active); in assay [4], 100% (active). In addition, the figures for the inhibition in assay [2] and in assay [3] were 15% and -5%, respectively. Moreover, the result in assay [5], in assay [6], in assay [7] and in assay [8] was inactive.
Turning to `c1ccc(Oc2ccc(Nc3ccnc(Nc4cccc(CNCCCN5CCOCC5)c4)n3)cc2)cc1`, the growth inhibition in assay [1] was 50% (active); in assay [4] it was 100% (active). Besides, the inhibition in assay [2] and in assay [3] was -1% in each case. For the same compound, the result in assay [5], in assay [6], in assay [7] and in assay [8] was inactive.
As to `COc1ccc(-n2nc(C)c3c2NC(=O)CC3c2ccccc2OCc2ccccc2F)cc1` (stereo not given), the figures for the growth inhibition in assay [1] and in assay [4] were 70% (active) and 93% (active), respectively. Also, the inhibition is 38% in assay [2] and 4% in assay [3]. Moreover, the result in assay [5], in assay [6], in assay [7] and in assay [8] was inactive.
`O=C(Nc1cc(C(F)(F)F)ccc1N1CCOCC1)C(Cl)(Cl)Cl`: the growth inhibition in assay [1] and in assay [4] was 100% (active) each time. Further, the inhibition is -5% in assay [2] and 5% in assay [3]. Besides, the outcome in assay [5], in assay [6], in assay [7] and in assay [8] was inactive.
As to `CCc1nc(N)nc(N)c1-c1ccc(C(C)C)cc1`, the growth inhibition in assay [1] was -4%; in assay [4], 92% (active). Moreover, the inhibition was 3% in assay [2] and 1% in assay [3]. In addition, the result in assay [5], in assay [6], in assay [7] and in assay [8] was inactive.
As to `CC1=C(C(=O)Nc2ccc(Cl)cc2)C(c2ccncc2)n2nc(C(F)(F)F)nc2N1` (stereo not given), the growth inhibition in assay [1] was 49%; in assay [4], 87% (active). The inhibition in assay [2] was 25%; in assay [3], -5%. In addition, the outcome in assay [5], in assay [6], in assay [7] and in assay [8] was inactive.
In the case of `CCOC(=O)c1sc(C(C)Nc2ccccc2)nc1-c1ccccc1` (stereo not given), the growth inhibition in assay [1] was 91% (active); in assay [4] it was 95% (active). Besides, the values for the inhibition in assay [2] and in assay [3] were -8% and 5%, respectively. Moreover, the outcome in assay [5], in assay [6], in assay [7] and in assay [8] was inactive.
As for `CCOC(=O)c1ccc(OCCCCCCOc2ccc(Br)cc2)cc1`, the growth inhibition in assay [1] was -2%; in assay [4], 98% (active). In addition, the figures for the inhibition in assay [2] and in assay [3] were 12% and -4%, respectively. Besides, the outcome in assay [5], in assay [6], in assay [7] and in assay [8] was inactive.
Take `O=C(Cc1cccnc1)N(Cc1ccc(-c2ccc(CNCc3cccnc3)cn2)cc1)C1CCN(Cc2ccccc2)CC1`: the growth inhibition in assay [1] was 6%; in assay [4] it was 93% (active). The inhibition in assay [2] was 8%; in assay [3], -3%. Moreover, the result in assay [5], in assay [6], in assay [7] and in assay [8] was inactive.
Regarding `Cn1nccc1C(=O)NCCNCc1ccc(-c2cccc(-c3nc4ccc(F)cc4[nH]3)c2)cc1`, the growth inhibition was 98% (active) in assay [1] and 102% (active) in assay [4]. The inhibition in assay [2] was 37%; in assay [3], -7%. Moreover, the result in assay [5], in assay [6], in assay [7] and in assay [8] was inactive.
As to `S=C(NCCCCCN1CCC(c2c[nH]c3ccccc23)CC1)Nc1cccc(I)c1`, the results for the growth inhibition in assay [1] and in assay [4] were 14% and 99% (active), respectively. Further, the inhibition in assay [2] was 69% (active); in assay [3] it was -3%. The outcome in assay [5], in assay [6], in assay [7] and in assay [8] was inactive.
As for `O=C(NC1CCCCC1)c1csc(C2CCCN(C(=O)c3ccc(O)c(-c4cccc(C(F)(F)F)c4)c3)C2)n1` (stereo not given), the results for the growth inhibition in assay [1] and in assay [4] were 85% (active) and 96% (active), respectively. Besides, the inhibition in assay [2] was 8%; in assay [3], 5%. Moreover, the outcome in assay [5], in assay [6], in assay [7] and in assay [8] was inactive.
